This is a sample that favours compounds with a hit; in the whole collection about 2.8% have one here.
IDE inh: inhibitors of human insulin-degrading enzyme in cells; P14735; HEK cells, FAbetaB cleavage, fluorescence polarization; inhibition, % at 5.59 µM; actives 0.41% (n = 320,000);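 active = percent inhibition above the average of all tested compounds plus 3 SD, set per screening campaign, cut at about 16% in these data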;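 note: IDE supplied by intact live HEK cells; FP after avidin binding of uncleaved biotin substrate so inhibition keeps polarization high; 0% = DMSO wells and 100% = 60 µM reference IDE inhibitor Ii1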
SKKanGAS inh: blocks kanamycin growth of S. pyogenes SKKanGAS strain; BacTiter-Glo, 6 h; inhibition, % at 7.5 µM; actives 1.3% (n = 300,000); AID 1662;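 active = mean replicate score, as percent of positive control median, at least 50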;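 note: strain carries kanamycin resistance gene driven by streptokinase promoter and grows in 40 µg/ml kanamycin; loss of luminescence reflects streptokinase promoter inhibition or plain growth inhibition; 0% = median of DMSO wells and 100% = positive control at its reference dose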
Granule exo inh: blocks lytic granule exocytosis; TALL-104 LAMP-1 surface exposure, flow cytometry; cells stimulated with thapsigargin and PMA; inhibition, % at 10 µM; actives 0.66% (n = 360,000);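 active = inhibition above about 55%, limit read from the data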
IDE cell activ: boosts human insulin-degrading enzyme activity in HEK cells | P14735 | AID 493087 | actives 0.073% (n = 340,000) | FAbeta-B cleavage, fluorescence polarization; 0% vehicle, 100% cell-free pure enzyme wells | activation, % at 5.96 µM;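 active = activation above the mean of all tested compounds plus 3 SD, set per screening campaign, cut at about 17% in these data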
PP1 counter: counter-screen for PP5 inhibitors: inhibitors of human PP1-alpha. P62136. purified PP1alpha, OMFP fluorescence. inhibition, % at 6.7 µM. actives 0.9% (n = 320,000). AID 2235;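 active = inhibition above the mean inhibition of all tested compounds plus 3 SD, computed separately for each screening campaign, cut at about 15% in these data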
Target sequence (P62136 whole entry, looked up): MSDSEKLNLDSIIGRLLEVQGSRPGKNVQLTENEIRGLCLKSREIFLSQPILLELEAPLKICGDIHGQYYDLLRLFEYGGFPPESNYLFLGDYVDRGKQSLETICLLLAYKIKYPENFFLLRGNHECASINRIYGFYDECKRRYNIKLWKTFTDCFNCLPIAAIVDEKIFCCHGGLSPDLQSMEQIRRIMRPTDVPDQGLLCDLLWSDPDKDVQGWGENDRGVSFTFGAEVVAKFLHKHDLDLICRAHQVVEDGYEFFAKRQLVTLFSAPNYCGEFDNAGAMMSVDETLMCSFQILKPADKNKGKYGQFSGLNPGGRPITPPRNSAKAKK
PP5 inh: PP5 (human) phosphatase inhibition; actives 0.18% (n = 320,000); inhibition, % at 6.7 µM; purified PP5c, OMFP substrate fluorescence; AID 1987;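 active = inhibition above the campaign's mean inhibition across all tested compounds plus 3 SD, cut at about 9.5% in these data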;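 note: 0% = DMSO only and 100% = 100 µM cantharidin control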
PP1 confirm: human PP1 phosphatase inhibition, confirmation; shares compounds with PP1 counter; purified PP1alpha, OMFP substrate fluorescence; inhibition, % at 6.7 µM; actives 52% (n = 1,900);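 active = mean PP1 inhibition above a set limit taken from the earlier primary screen, cut at about 15% in these data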
PP5 counter: counter-screen for PP1 inhibitors: human PP5 phosphatase inhibition | actives 4% (n = 1,900) | shares compounds with PP1 counter | inhibition, % at 6.7 µM | purified PP5c, OMFP fluorescence;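 active = mean PP5 inhibition over triplicate wells above about 9.5% taken from the earlier PP1 screen, limit read from the data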
The depositor's hits bear a star; ? = inconclusive; / = no result shown.

SMILES	IDE inh	SKKanGAS inh	Granule exo inh	IDE cell activ	PP1 counter	PP5 inh	PP1 confirm	PP5 counter
CCN(Cc1ccccc1)S(=O)(=O)c1ccc(C(=O)Nc2nnc(C)o2)cc1	2.6	?	-0.4	2.5	38.2*	2.6	26.3*	-1.5
Cc1cccc(C(C)C)c1NC(=O)Cc1ccc(S(=O)(=O)N2CCOCC2)s1	4.5	-4.0	-0.5	4.6	-3.0	1.2	/	/
Cc1ccc(C2CC(c3cccs3)=NN2C(=O)CSc2nc(=O)n3ccc(C)cc3n2)cc1 (stereo not given)	9.7	39.6	-10.3	6.5	22.4*	-1.9	15.8*	2.0
N#Cc1ccsc1NC(=O)COC(=O)C1=NNC(=O)CC1	5.4	/	2.1	0.6	18.8*	1.4	7.0	-3.9
Cc1cc(N2CCCC2)ccc1/C=N/n1cnnc1	2.4	5.4	-1.3	1.2	17.6*	1.9	0.9	-6.6
COc1ccc(N2CC(C(=O)N(CC(C)C)c3c(N)n(Cc4ccccc4)c(=O)[nH]c3=O)CC2=O)c(OC)c1 (stereo not given)	5.3	-0.4	-3.1	1.3	-0.8	-0.2	/	/
Cc1ccc(C(C)C)c(OCC(=O)NS(=O)(=O)c2ccc(Cl)cc2)c1	0.8	10.3	1.5	4.2	3.6	-0.6	/	/
COc1ccccc1/C=C/C=N/n1c(-c2cc(-c3ccccc3)n[nH]2)n[nH]c1=S	3.5	10.7	2.6	5.2	21.7*	2.4	27.1*	3.1
COc1ccc(NC(=O)C2C3CCC(O3)C2C(=O)O)c(C)c1 (stereo not given)	-0.4	8.9	0.0	-3.0	61.5*	65.1*	12.3	27.1*
O=C(N/N=C/c1cccc([N+](=O)[O-])c1)c1cc(-c2ccc3c(c2)OCO3)n[nH]1	3.7	-13.0	-11.8	2.8	20.3*	0.1	25.4*	-3.4
CCN(CC1CCCN(CCc2cccc(OC)c2)C1)C(=O)C=C(C)C (stereo not given)	5.9	0.9	21.8	1.1	3.0	0.4	/	/
COc1ccc(NC(=O)CCC(=O)c2ccc(C(C)C)cc2)cc1	/	0.6	13.8	-2.5	/	/	/	/
O=C(Nc1nc(-c2ccccn2)cs1)c1cccc(S(=O)(=O)N2CCOCC2)c1	6.8	/	-4.1	-0.9	29.9*	6.1	31.8*	9.4
C=CCC[C@H](CCCCC)OC(=O)/C=C/[C@@H](O)[C@H](O)C[C@@H](O)CC=C	/	/	-4.5	/	/	/	/	/
COc1cccc(-n2nnc3c(=O)n(Cc4ccc(F)cc4)cnc32)c1	2.8	-0.4	-1.8	-4.8	39.8*	2.4	-2.4	-1.3
COc1cc([N+](=O)[O-])cc(/C=N/NC(=O)c2ccc(NC(=O)c3ccc(C)cc3)cc2)c1O	/	12.6	1.7	6.0	/	/	/	/
Cc1ccc(S(=O)(=O)N2[C@H](CC(=O)c3ccc(F)cc3)OC[C@@H]2C)cc1	/	/	-0.8	/	/	/	/	/
N#Cc1ccc(N[C@@H]2CCN3C(=O)c4ccccc4[C@@H]3C[C@H]2O)cc1	/	/	0.3	1.8	/	/	/	/
CC[C@@]1(C(=O)OC)N[C@H](CN(C)C(=O)NC(C)C)[C@@H]2C(=O)N(C)C(=O)[C@@H]21	1.1	/	0.2	3.4	/	/	/	/
COc1ccccc1NC(=O)CSc1sc2c(O)cc(=O)[nH]c2c1C#N	7.9	27.6	2.2	-2.7	19.7*	-0.5	-0.1	-1.9
CC(=O)c1ccc2c(c1)C1C=CCC1C(C(=O)O)N2 (stereo not given)	/	/	-2.5	/	/	/	/	/
Cc1cc(N/N=C/c2ccc(F)cc2)nc(-n2nc(C)cc2C)n1	10.8	47.0	3.5	/	27.2*	2.8	35.8*	-1.0
COCCN1C(=O)CN(S(C)(=O)=O)CC1(C)C(=O)Nc1c(C)cccc1C (stereo not given)	/	/	-2.3	/	/	/	/	/
NC(=Nc1ccc(Br)cc1)c1ccccc1	3.8	2.7	-4.3	6.6	-1.2	2.4	/	/
Cc1cccc(C(=O)N=c2c(C#N)cc3c(=O)n4cccc(C)c4nc3n2Cc2ccco2)c1	6.3	29.0	-1.8	-8.9	25.1*	3.2	7.4	-1.0
